Measured values published in PubChem BioAssay (Tox21).
“And” between values parts separate entries of the source, which are not always exact repeats. Equal entries are not always repeated. Inconclusive results are not listed. More than one record can exist for a structure, and the calls need not agree. The source made the active and inactive calls. Unless noted, calls come from the whole dose curve.

Key:
[1] = Nuclear factor erythroid 2-related factor 2/antioxidant responsive element (Nrf2/ARE) small molecule agonists: qHTS cell viability counter screen in human keratinocytes (AID 1919968; active = well fitted curve in the direction sought with a large enough effect in the repeat runs; an effect the other way counts as inactive or inconclusive; note: nearly all actives have a fitted effect of over 55% in size; note: potency is the fitted concentration of half-maximal effect)
Method in brief: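 Stably transfected HaCaT (KeratinoSens), 1,500/well. Test agents in DMSO were applied for 23 h, 37 C/5% CO2. CellTiter-Fluor was incubated 1 h before the fluorescence read.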

[2] = Nuclear factor erythroid 2-related factor 2/antioxidant responsive element (Nrf2/ARE) small molecule agonists: luciferase reporter gene qHTS assay in human keratinocytes (AID 1919969); note: nearly all actives have a fitted effect of over 35% in size; note: potency is the fitted concentration of half-maximal effect
[3] = biological target: Gonadotropin-releasing hormone receptor (Homo sapiens) (UniProt P30968); experiment: Human gonadotropin-releasing hormone receptor (GnRHR) small molecule agonists, calcium flux assay in GnRHR-HEK293 cells (AID 1920063); note: nearly all actives have a fitted effect of over 35% in size
Gonadotropin-releasing hormone receptor (Homo sapiens), sequence (P30968 whole entry, looked up): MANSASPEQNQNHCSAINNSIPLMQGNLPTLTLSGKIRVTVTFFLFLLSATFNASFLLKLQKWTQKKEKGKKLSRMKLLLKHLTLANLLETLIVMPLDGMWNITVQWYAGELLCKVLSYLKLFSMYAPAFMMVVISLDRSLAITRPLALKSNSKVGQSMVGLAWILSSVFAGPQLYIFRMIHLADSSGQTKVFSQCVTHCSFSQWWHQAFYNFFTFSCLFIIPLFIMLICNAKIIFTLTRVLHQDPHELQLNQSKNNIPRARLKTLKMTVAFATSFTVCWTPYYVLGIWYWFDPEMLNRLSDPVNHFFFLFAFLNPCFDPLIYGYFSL
Method in brief: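 Stable human GnRHR HEK293 line. 18 h plating, then calcium dye for 1 h at 37 C. Agonist-mode compound addition from DMSO stocks; fluorescence monitored 3 min.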

[4] = biological target: KiSS-1 receptor (Homo sapiens) (UniProt Q969F8); experiment: Human kisspeptin (KISS1R) small molecule agonists, calcium flux assay in KISS1R-HEK293 cells (AID 1920064; active = well fitted curve in the direction sought with a large enough effect in the repeat runs; an effect the other way counts as inactive or inconclusive)
KiSS-1 receptor (Homo sapiens), sequence (Q969F8 whole entry, looked up): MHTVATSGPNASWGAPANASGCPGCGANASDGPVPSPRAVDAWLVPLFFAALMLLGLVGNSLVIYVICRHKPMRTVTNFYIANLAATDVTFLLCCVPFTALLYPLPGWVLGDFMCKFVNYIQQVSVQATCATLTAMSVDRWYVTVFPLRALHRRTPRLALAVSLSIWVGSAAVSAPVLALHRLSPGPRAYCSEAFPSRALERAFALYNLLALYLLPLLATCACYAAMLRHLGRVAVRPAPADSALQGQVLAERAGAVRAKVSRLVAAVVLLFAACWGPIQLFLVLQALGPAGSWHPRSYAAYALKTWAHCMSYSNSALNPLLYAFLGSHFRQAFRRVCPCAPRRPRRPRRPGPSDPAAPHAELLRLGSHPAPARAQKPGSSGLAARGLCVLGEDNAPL
Method in brief: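 After overnight (18 h) culture at 37 C/5% CO2, human KISS1R-HEK293 cells received calcium dye for 1 h, then test compound; emission at 540 nm (excitation 480 nm) was tracked for 3 min.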

[5] = G protein-coupled receptor (GPCR) small molecule agonists, calcium flux assay: HEK293 wild type cell line counter screen (AID 1920065)
Method in brief: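 Following 18 h incubation at 37 C/5% CO2, plates got calcium dye for 1 h; compounds, ATP or DMSO were then pinned in and fluorescence followed kinetically (480/540 nm).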

[6] = p53 small molecule agonists, cell-based qHTS assay with human liver microsomes (AID 1963577)
Method in brief: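 p53RE-bla reporter cells were pre-incubated 5 h at 37 C, then treated with compounds plus human liver microsomes (0.5 mg/mL final) and NADPH (0.5 mg/mL final) for 16 h at 37 C. Beta-lactamase activity was read by LiveBLAzer fluorescence after 2 h at room temperature.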

[7] = p53 small molecule agonists, cell-based qHTS assay with rat liver microsomes (AID 1963578)
Method in brief: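 p53RE-bla cells were exposed to compounds together with rat liver microsomes (0.5 mg/mL final) and NADPH (0.5 mg/mL final) for 16 h at 37 C, then read by LiveBLAzer beta-lactamase fluorescence after 2 h at room temperature.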

[8] = p53 small molecule agonists, cell-based qHTS assay with human liver microsomes: qHTS cell viability counter screen (AID 1963579); note: nearly all actives have a fitted effect of over 45% in size
Method in brief: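 p53RE-bla cells (4,000/well) were pre-incubated 5 h at 37 C, then given compounds in DMSO plus human liver microsomes (0.5 mg/mL final) and NADPH (0.5 mg/mL final) for 16 h at 37 C. Viability was read by CellTiter-Glo luminescence.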

[9] = p53 small molecule agonists, cell-based qHTS assay with rat liver microsomes: qHTS cell viability counter screen (AID 1963580); note: nearly all actives have a fitted effect of over 45% in size
Method in brief: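 Luminescent ATP readout (CellTiter-Glo, 30 min at room temperature) reports viability of p53RE-bla HCT-116 cells after 16 h at 37 C with test compounds under metabolic activation by rat liver microsomes and NADPH at 0.5 mg/mL final each.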

[10] = p53 small molecule agonists, cell-based qHTS assay (AID 1963582; active = well fitted activation curve with a large enough effect in the signal ratio in the repeat runs, not every such curve was filed as active; the % refers to the signal ratio)
Method in brief: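 Measured: fluorescence from cleaved LiveBLAzer substrate. System: p53RE-bla cells, 16 h compound treatment at 37 C, 2 h substrate step at room temperature.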

[11] = biological target: 5-hydroxytryptamine receptor 2A (Homo sapiens) (UniProt P28223); experiment: 5-hydroxytryptamine receptor 2A (HTR2A) small molecule antagonists, cell-based qHTS assay (AID 1963586); note: nearly all actives have a fitted effect of over 45% in size
5-hydroxytryptamine receptor 2A (Homo sapiens), sequence (P28223 whole entry, looked up): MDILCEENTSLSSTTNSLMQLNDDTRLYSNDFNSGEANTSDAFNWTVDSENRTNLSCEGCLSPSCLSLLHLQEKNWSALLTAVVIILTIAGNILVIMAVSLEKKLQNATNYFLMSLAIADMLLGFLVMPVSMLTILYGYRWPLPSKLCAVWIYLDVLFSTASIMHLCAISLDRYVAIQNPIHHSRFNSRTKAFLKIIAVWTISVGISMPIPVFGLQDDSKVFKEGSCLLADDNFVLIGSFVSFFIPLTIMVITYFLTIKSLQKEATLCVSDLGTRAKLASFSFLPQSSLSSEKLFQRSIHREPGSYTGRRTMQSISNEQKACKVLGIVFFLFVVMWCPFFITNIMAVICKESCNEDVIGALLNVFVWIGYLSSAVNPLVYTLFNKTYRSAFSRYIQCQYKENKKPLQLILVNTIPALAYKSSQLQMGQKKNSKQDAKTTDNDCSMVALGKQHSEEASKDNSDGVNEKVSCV
Method in brief: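 CHO cells stably expressing human HTR2A were plated for 18 h at 37 C, then loaded with calcium dye for 1 h. Compounds were preincubated 5 min at room temperature before DOI (4 nM solution) was added. Kinetic fluorescence was read for 3 min.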

[12] = biological target: 5-hydroxytryptamine receptor 2A (Homo sapiens) (UniProt P28223); experiment: 5-hydroxytryptamine receptor 2A (HTR2A) small molecule agonists, cell-based qHTS assay (AID 1963587); note: nearly all actives have a fitted effect of over 30% in size
Method in brief: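 HTR2A-CHO cells, plated 18 h at 37 C/5% CO2, dye-loaded 1 h at 37 C; compounds in DMSO added by pin tool (agonist mode). Intracellular calcium flux read as kinetic fluorescence on FDSS over 2 min at 1 s intervals.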

[13] = biological target: Muscarinic acetylcholine receptor M1 (Homo sapiens) (UniProt P11229); experiment: Cholinergic receptor muscarinic 1 (CHRM1) small molecule antagonists, cell-based qHTS assay (AID 1963588); note: nearly all actives have a fitted effect of over 40% in size
Muscarinic acetylcholine receptor M1 (Homo sapiens), sequence (P11229 whole entry, looked up): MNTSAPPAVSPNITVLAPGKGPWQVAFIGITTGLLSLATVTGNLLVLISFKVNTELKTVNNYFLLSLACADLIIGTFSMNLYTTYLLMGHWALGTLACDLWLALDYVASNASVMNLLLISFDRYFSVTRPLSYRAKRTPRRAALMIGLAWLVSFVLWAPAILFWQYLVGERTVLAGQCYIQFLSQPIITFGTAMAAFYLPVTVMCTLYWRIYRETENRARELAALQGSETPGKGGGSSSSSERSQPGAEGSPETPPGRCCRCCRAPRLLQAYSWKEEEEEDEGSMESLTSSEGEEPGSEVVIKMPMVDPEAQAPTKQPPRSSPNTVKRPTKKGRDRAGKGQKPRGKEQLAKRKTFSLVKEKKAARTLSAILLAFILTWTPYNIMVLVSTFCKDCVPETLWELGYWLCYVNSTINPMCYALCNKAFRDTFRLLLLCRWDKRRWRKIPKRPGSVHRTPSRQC
Method in brief: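 Compounds were tested at 15 concentrations in three independent runs. Dye-loaded CHRM1-CHO cells were exposed 5 min at room temperature before stimulation by acetylcholine added at 50nM. Intracellular calcium was read kinetically on FDSS for 3 min.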

[14] = biological target: Muscarinic acetylcholine receptor M1 (Homo sapiens) (UniProt P11229); experiment: Cholinergic receptor muscarinic 1 (CHRM1) small molecule agonists, cell-based qHTS assay (AID 1963589); note: nearly all actives have a fitted effect of over 35% in size
Method in brief: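 Kinetic fluorescence (1 s intervals) of calcium-sensitive dye in human M1 CHO cells after compound addition; cells pre-incubated 18 h at 37 C/5% CO2 and dye-loaded 1 h.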

[15] = cAMP Responsive Elements (CRE) small molecule agonists, cell-based qHTS assay (AID 1963590)
Method in brief: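 Test agents in DMSO were incubated 3 h at 37 C/5% CO2 with CRE-bla HEK 293T cells seeded 18 h earlier; LiveBLAzer B/G FRET substrate was added and read after 2 h at room temperature.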

[16] = cAMP Responsive Elements (CRE) small molecule antagonists, cell-based qHTS assay (AID 1963591; active = well fitted inhibition curve with a large enough effect in the signal ratio in the repeat runs, not every such curve was filed as active; the % refers to the signal ratio)
Method in brief: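 Reporter line CRE-bla HEK 293T in dialyzed-FBS DMEM; cells preincubated 18 h, treated 3 h with compound plus NKH477 (0.25 uM final); LiveBLAzer FRET, 2 h RT.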

[17] = biological target: Beta-2 adrenergic receptor (Homo sapiens) (UniProt P07550); experiment: Adrenergic beta2 receptor (ADRB2) small molecule antagonists, cell-based qHTS assay (AID 1963592); note: series mostly up to about 92 µM; nearly all actives have a fitted effect of over 50% in size
Beta-2 adrenergic receptor (Homo sapiens), sequence (P07550 whole entry, looked up): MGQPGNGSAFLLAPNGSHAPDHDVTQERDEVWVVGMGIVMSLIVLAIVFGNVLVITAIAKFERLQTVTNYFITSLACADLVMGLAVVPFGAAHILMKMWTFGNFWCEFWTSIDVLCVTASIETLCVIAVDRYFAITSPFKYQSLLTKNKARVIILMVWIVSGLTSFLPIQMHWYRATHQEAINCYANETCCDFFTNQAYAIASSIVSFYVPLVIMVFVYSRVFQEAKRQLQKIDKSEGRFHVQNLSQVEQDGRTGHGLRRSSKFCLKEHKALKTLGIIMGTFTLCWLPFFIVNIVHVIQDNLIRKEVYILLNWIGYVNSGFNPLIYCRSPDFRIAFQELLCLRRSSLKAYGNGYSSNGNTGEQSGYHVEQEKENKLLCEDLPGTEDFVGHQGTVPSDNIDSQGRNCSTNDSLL
Method in brief: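 Assay format: CHO-ADRB2 cells, 18-20hr seeding at 37C/5% CO2, then compound plus 1nM isoproterenol agonist mix for 0.5hr RT. Homogeneous time-resolved fluorescence cAMP detection after 1hr, expressed as 665/615 nm ratio.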

[18] = biological target: D(2) dopamine receptor (Homo sapiens) (UniProt P14416); experiment: Dopamine D2 receptor (DRD2) small molecule agonists, cell-based qHTS assay (AID 1963594); note: nearly all actives have a fitted effect of over 35% in size
D(2) dopamine receptor (Homo sapiens), sequence (P14416 whole entry, looked up): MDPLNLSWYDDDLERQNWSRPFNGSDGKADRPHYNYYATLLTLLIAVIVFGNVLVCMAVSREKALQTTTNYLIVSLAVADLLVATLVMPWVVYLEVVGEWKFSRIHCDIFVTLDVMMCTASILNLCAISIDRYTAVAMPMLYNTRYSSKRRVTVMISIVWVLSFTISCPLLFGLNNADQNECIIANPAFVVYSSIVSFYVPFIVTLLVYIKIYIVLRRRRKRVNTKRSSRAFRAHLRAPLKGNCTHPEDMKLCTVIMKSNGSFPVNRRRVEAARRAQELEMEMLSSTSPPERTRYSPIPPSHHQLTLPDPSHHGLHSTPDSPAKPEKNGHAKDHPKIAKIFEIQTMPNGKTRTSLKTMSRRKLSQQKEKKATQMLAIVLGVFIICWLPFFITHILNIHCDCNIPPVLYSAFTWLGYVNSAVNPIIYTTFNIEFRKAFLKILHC
Method in brief: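 HEK293 cells stably expressing DRD2 were cultured 24 h at 37 C, then given Ro20-1724 (0.1 mM final) and compounds for 10 min at room temperature. NKH477 (200nM) was then added for 30 min. cAMP was read by HTRF.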

[19] = p53 small molecule agonists, cell-based qHTS assay: qHTS cell viability counter screen (AID 1963581); note: nearly all actives have a fitted effect of over 45% in size; note: potency is the fitted concentration of half-maximal effect
Method in brief: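 qHTS counter screen: 16 h compound exposure at 37 C of p53RE-bla HCT-116 cells (4,000 per well, seeded 5 h prior), cell viability by ATP luminescence.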

[20] = biological target: D(2) dopamine receptor (Homo sapiens) (UniProt P14416); experiment: Dopamine D2 receptor (DRD2) small molecule antagonists, cell-based qHTS assay (AID 1963595; active = well fitted inhibition curve with a large enough effect in the signal ratio in the repeat runs, with a control signal flat; the % refers to the signal ratio)
Method in brief: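 Antagonist mode in DRD2-HEK293 cells: after compound addition with 0.1 mM Ro20-1724, cells received quinpirole (12 nM) and NKH477 (200 nM) for 30 min at room temperature; HTRF cAMP read after 1 h detection.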

Measured: Potency

C#CCOC(=O)/C=C(C)/C=C/CC(C)CCCC(C)C (stereo unspecified)
not listed: [19] | [20]
inactive: all other assays above

CCC(CC)Nc1c([N+](=O)[O-])cc(C)c(C)c1[N+](=O)[O-]
active: [2] 17.5 µM and 48.5 µM
not listed: [10]
inactive: all other assays above

O=C(O)C(F)(F)C(F)(F)C(F)(F)C(F)(F)C(F)(F)C(F)(F)C(F)(F)F
not listed: [10] | [12]
inactive: all other assays above

OCCSCSCCO
not listed: [10] | [14] | [15]
inactive: all other assays above

BrCCBr
not listed: [10] | [11]
inactive: all other assays above

Clc1ccc(C(c2ccc(Cl)cc2)C(Cl)Cl)cc1
active: [1] 27.8 µM | [19] 41.4 µM
15.6 µM (active) and inactive: [2]
not listed: [10] | [13] | [15]
inactive: all other assays above

Sc1ccccc1Cl
not listed: [19]
inactive: all other assays above
